Holding throughout (conditions): concentration: 1 μM, replicates: in singlicate; n = 1
The subject of assay [1] is TSSK3.
Assay [2] relates to TTK.
Assay [3] relates to TXK.
The test system of assay [4] is TYK2(JH1domain-catalytic).
Assay [5] has as its system TYK2(JH2domain-pseudokinase).
The test system of assay [6] is TYRO3.
Assay [7] concerns ULK1.
For assay [8], the system named is ULK2.
The test system of assay [9] is ULK3.
Assay [10] relates to T1, VEGFR2.
T1 construct: gene KDR

The subject of assay [11] is T2, VPS34.
T2 construct: gene PIK3C3

The test system of assay [12] is VRK2.
In assay [13] the test system is WEE1.
Assay [14] deals with WEE2.
Assay [15] concerns WNK1.
In assay [16] the test system is WNK2.
The subject of assay [17] is WNK3.
Assay [18] has as its system WNK4.
Assay [19] has as its system T3, YANK1.
T3 construct: gene STK32A

Assay [20] has as its system T4, YANK2.
T4 construct: gene STK32B

Results on eleven compounds are retold here after article PMC5540273 (PLoS ONE, 2017).

Each structure is given as a SMILES string.
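Further: KINOMEscan kinase panel screen.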

On to `CC(=O)Nc1ccc(COc2ccc(Nc3ccnc4cc(-c5ccccn5)ccc34)cc2)cc1.Cl` [GW440148], for which the “%Inh” value in [1] is reported as 12%; in assay [2] it was 0%; in assay [3], 3%; in assay [4] it was 20%; in [5] it was 5%; in [6], 0%. The “%Inh” value in assay [7] is listed as 0%; in [8], 0%; in assay [9], 3%; in assay [10] it was 99.6%; in [11], 0%; in assay [12] it was 0%. Further, the “%Inh” value in [13] came to 18%; in assay [14], 0%; in [15] it was 10%; in assay [16] it was 9%; in [17] it was 21%; in [18], 83%. Further, the “%Inh” value came out at 6% in [19] and 2% in assay [20].

As for `COc1ccc(Nc2nccc(N3CCC(NC(=O)Nc4cccc(C(C)=O)c4)C3)n2)cc1` (stereo not shown) [GSK1379731], the “%Inh” value in assay [1] was 8%; in assay [2], 15%; in assay [3], 0%; in [4], 35%; in assay [5], 16%; in [6], 6%. The “%Inh” value in assay [7] is on record as 18%; in assay [8], 0%; in assay [9], 16%; in assay [10], 0%; in assay [11] it was 31%; in assay [12], 95.1%. Moreover, the “%Inh” value came to 6% in assay [13]; 0% in assay [14]; 4% in assay [15]; 6% in [16]; 28% in [17]; 0% in assay [18]. Also, the “%Inh” value in assay [19] and in assay [20] was 0% in each case.

For the compound `COc1ccc(S(=O)(=O)NC2CCN(c3cc(C)nc(Nc4cccc(C#N)c4)n3)CC2)cc1.O=C(O)C(F)(F)F` [GSK1653539], the “%Inh” value in assay [1] is 0%; in assay [2] it was 0%; in [3] it was 0%; in assay [4] it was 0%; in assay [5] it was 6%; in [6], 0%. In addition, the “%Inh” value was 0% in [7]; 0% in [8]; 23% in assay [9]; 0% in assay [10]; 0% in [11]; 0% in [12]. In addition, the “%Inh” value in assay [13] stood at 17%; in assay [14] it was 6%; in assay [15] it was 15%; in assay [16], 0%; in [17], 38%; in assay [18], 12%. The “%Inh” value in assay [19] stood at 4%; in assay [20], 0%.

`Cc1nnc(-c2ccc(C)c(-c3ccc(C(=O)Nc4ccc(NS(C)(=O)=O)cc4)cc3)c2)o1` [GW702865]: the “%Inh” value is 3% in assay [1]; 0% in [2]; 0% in assay [3]; 20% in assay [4]; 11% in assay [5]; 0% in assay [6]. Moreover, the “%Inh” value was determined as 0% in assay [7]; 0% in assay [8]; 0% in assay [9]; 9% in assay [10]; 0% in assay [11]; 0% in assay [12]. The “%Inh” value in assay [13] is reported as 17%; in assay [14] it was 0%; in assay [15], 0%; in [16] it was 1%; in assay [17] it was 35%; in [18] it was 26%. The figures for the “%Inh” value in [19] and in assay [20] were 6% and 0%, respectively.

`O=c1cc(N2CCOCC2)nc2n(Cc3cccc(C(F)(F)F)c3)ccn12` [GSK2297543]: the “%Inh” value is recorded as 15% in [1]; 12% in assay [2]; 0% in [3]; 0% in assay [4]; 0% in assay [5]; 0% in assay [6]. Besides, the “%Inh” value in assay [7] was determined as 0%; in assay [8], 0%; in assay [9] it was 9%; in [10] it was 13%; in assay [11] it was 93.9%; in [12], 0%. Moreover, the “%Inh” value worked out at 6% in assay [13]; 10% in assay [14]; 2% in assay [15]; 0% in assay [16]; 19% in assay [17]; 22% in [18]. The “%Inh” value in assay [19] and in [20] was 0% in each case.

For `[2H]C([2H])(c1cccc(C(F)(F)F)c1C)n1ccn2c(=O)nc(N3CCOCC3)cc12` [GSK2336394], the “%Inh” value in assay [1] turned out to be 14%; in assay [2] it was 0%; in [3] it was 0%; in assay [4], 71%; in [5], 13%; in assay [6], 0%. The “%Inh” value in assay [7] worked out at 0%; in assay [8], 0%; in assay [9], 8%; in [10], 0%; in assay [11], 0%; in assay [12], 0%. Moreover, the “%Inh” value is recorded as 9% in assay [13]; 10% in assay [14]; 7% in assay [15]; 0% in [16]; 28% in assay [17]; 36% in assay [18]. For the same compound, the “%Inh” value in assay [19] is 11%; in assay [20], 0%.

Turning to `N#Cc1c(N2CCOCC2)sc(-c2ccn[nH]2)c1-c1ccc(Cl)cc1`, the “%Inh” value was 0% in assay [1]; 19% in [2]; 0% in [3]; 14% in [4]; 20% in assay [5]; 0% in assay [6]. For the same compound, the “%Inh” value in assay [7] was determined as 8%; in [8] it was 15%; in assay [9], 20%; in assay [10] it was 11%; in assay [11], 86%; in assay [12], 35%. The “%Inh” value in [13] came to 0%; in assay [14], 0%; in [15], 0%; in [16] it was 4%; in assay [17], 14%; in assay [18], 34%. For the same compound, the “%Inh” value in assay [19] and in [20] was 0% each time.

As for `Cc1ccc(C(=O)NCC(N)=O)cc1-n1c(C)cc(OCc2ccc(F)cc2F)c(Br)c1=O`, the “%Inh” value in assay [1] is recorded as 0%; in assay [2], 35%; in assay [3], 21%; in assay [4] it was 0%; in assay [5], 0%; in assay [6] it was 3%. In addition, the “%Inh” value in [7] came to 0%; in [8], 0%; in [9], 2%; in [10] it was 0%; in [11], 0%; in assay [12] it was 0%. In addition, the “%Inh” value was 3% in [13]; 17% in [14]; 0% in assay [15]; 5% in [16]; 0% in [17]; 0% in assay [18]. Moreover, the “%Inh” value in assay [19] amounted to 0%; in assay [20] it was 10%.

As to `Cc1cccc(-c2nc(-c3ccc(S(C)(=O)=O)cc3)sc2-c2ccncc2)c1`, the “%Inh” value in assay [1] stood at 0%; in assay [2], 20%; in assay [3], 0%; in [4] it was 2%; in [5], 3%; in assay [6] it was 0%. The “%Inh” value in assay [7] came out at 0%; in assay [8], 0%; in assay [9], 0%; in [10] it was 0%; in assay [11], 12%; in assay [12], 0%. The “%Inh” value in [13] was 0%; in assay [14], 7%; in [15] it was 0%; in [16], 0%; in [17] it was 0%; in [18] it was 0%. Also, the figures for the “%Inh” value in [19] and in [20] were 0% and 23%, respectively.

As to `O=C(NCCNc1ccnc(Nc2ccc(F)cc2)n1)c1cc2ccccc2s1` [GSK1379874], the “%Inh” value was found to be 22% in assay [1]; 0% in assay [2]; 100% in assay [3]; 0% in assay [4]; 21% in assay [5]; 0% in [6]. Besides, the “%Inh” value in assay [7] turned out to be 3%; in assay [8], 0%; in [9] it was 1%; in assay [10], 0%; in assay [11], 16%; in [12], 0%. The “%Inh” value in assay [13] is 38%; in assay [14], 5%; in assay [15], 0%; in assay [16] it was 0%; in [17], 16%; in [18], 39%. Besides, the “%Inh” value in assay [19] and in assay [20] was 0% in each case.

On to `CCCCCc1nc2c(N)ncnc2n1CCCCC` [SKF-97255], for which the “%Inh” value is given as 0% in [1]; 0% in [2]; 12% in assay [3]; 7% in [4]; 9% in assay [5]; 0% in [6]. Moreover, the “%Inh” value is given as 12% in assay [7]; 12% in [8]; 11% in assay [9]; 0% in [10]; 0% in [11]; 0% in [12]. In addition, the “%Inh” value in assay [13] was 0%; in assay [14], 3%; in assay [15], 7%; in [16], 0%; in assay [17], 0%; in [18], 0%. The “%Inh” value in assay [19] stood at 0%; in [20] it was 12%.
